Laboratory results taken from PubChem BioAssay AID1210 (NMMLSC, 2008).
Calls of active or inactive are those of the source.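 The calls were made as follows: active = blocks over 70% of labeled estradiol binding at 10 µM, or over a set limit at 100 nM; inactive = the rest.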

Target: Estrogen receptor beta (Homo sapiens) (UniProt Q92731)
Assay: ERbeta ligand binders by competition, primary screen, cell-based, Cos7 ERbeta-GFP, flow cytometry (AID 1210);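 also: 0% = DMSO vehicle wells and 100% = complete loss of labeled estradiol signal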
Conditions: fluorescent estrogen binding, stronger effect = higher value
[1] = ligand binding inhibition, at 0.1 µM

Chain of Estrogen receptor beta (Homo sapiens) (Q92731 whole entry, looked up): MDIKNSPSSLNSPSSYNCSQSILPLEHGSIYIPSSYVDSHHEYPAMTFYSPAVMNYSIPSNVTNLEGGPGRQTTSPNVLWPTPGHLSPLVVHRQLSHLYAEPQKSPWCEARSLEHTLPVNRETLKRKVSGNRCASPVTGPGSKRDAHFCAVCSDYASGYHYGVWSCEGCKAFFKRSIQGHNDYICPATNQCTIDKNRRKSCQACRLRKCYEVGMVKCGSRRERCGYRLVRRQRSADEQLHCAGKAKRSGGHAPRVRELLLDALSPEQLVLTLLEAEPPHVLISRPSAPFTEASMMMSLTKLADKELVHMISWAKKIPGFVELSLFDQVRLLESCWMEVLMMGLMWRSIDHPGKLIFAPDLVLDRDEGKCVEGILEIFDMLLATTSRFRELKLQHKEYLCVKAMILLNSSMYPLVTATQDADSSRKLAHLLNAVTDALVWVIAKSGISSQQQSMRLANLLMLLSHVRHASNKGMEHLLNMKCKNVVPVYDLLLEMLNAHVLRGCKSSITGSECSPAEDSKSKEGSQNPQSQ

Structure (SMILES) | inhibition (at 10 µM) | inhibition [1] [%]
CCCCn1c(=O)[nH]c2nc3cc(N)ccc3nc2c1=O | 31% (inactive) | 16
FC(F)(F)c1ccc2c(c1)C1C=CCC1C(c1ccncc1)N2 (centres undefined) | 0% (inactive) | 51
COc1nc(-c2ccc(Cl)cc2)ccc1-c1noc(-c2ccco2)n1 | 72% (active) | 56
CCOC(=O)c1c(C)[nH]c(C)c1C(=O)CSc1nnc(-c2cc(OC)c(OC)c(OC)c2)o1 | 69% (inactive) | 7
O=C(COC(=O)CC1CCCC1)Nc1cc2c(cc1Cl)C(=O)c1ccccc1C2=O | 47% (inactive) | 15
CCOc1[nH]c(/N=C/c2ccco2)c(C#N)c1C#N | 35% (inactive) | 15
COc1cc(O)c2c(=O)c3c(OC)c(O)ccc3oc2c1 | 41% (inactive) | 25
CN(C)C(=O)c1ccc2c(c1)C1C3CCC(C3)C1C(c1ccccc1)N2 (centres undefined) | 0% (inactive) | 51
Oc1ccc(-c2cn3cc(C(F)(F)F)ccc3n2)cc1 | 41% (inactive) | 10
O=C1/C(=C\c2ccco2)SC(=S)N1c1ccc(O)cc1 | 77% (active) | 27
Nc1ncnc2c1ncn2C1CCC(CO)C(O)C1 (centres undefined) | 48% (active) | 69
O=C(Nc1ccc(N2CCCC2)cc1)C(c1ccccc1)c1ccccc1 | 69% (inactive) | 19
CCOC(=O)CN1C(c2ccc(O)cc2)Nc2ccc(Br)cc2C1c1ccccc1 (centres undefined) | 48% (inactive) | 23
Cc1ccc(N=Cc2c(O)n(-c3ccc4c(c3)OCO4)c(=O)c3ccccc23)cc1 | 15% (inactive) | 21
O=C(Nc1nccs1)c1nc(-c2ccccc2)n(-c2ccccc2)n1 | 38% (inactive) | 22
Nc1ccc(-c2cc(-c3cccc(N)c3)nc(-c3ccccc3)n2)cc1 | 39% (inactive) | 27
Cc1cs/c(=N\N=C\c2ccc(O)cc2)n1Cc1ccco1 | 45% (inactive) | 21
Cc1csc2nc(CCNS(=O)(=O)c3ccc4c(c3)OCCO4)cn12 | 13% (active) | 87
CCCOc1ccc(-c2nn(-c3ccccc3)cc2/C=C2\SC(N)=NC2=O)cc1 | 36% (inactive) | 19
Cc1oc2c(C)c(O)ccc2c(=O)c1N1C(=O)c2ccccc2C1=O | 16% (inactive) | 18
COc1cc(NC(=O)c2cccs2)c(C(=O)OCC(=O)NCc2ccco2)cc1OC | 41% (inactive) | 47

Structure (SMILES) | inhibition (at 10 µM) | inhibition [1] [%]
Cc1ccc(Nc2nnc(SCC(=O)NCc3ccco3)s2)cc1 | 18% (inactive) | 18
CN(c1ccccc1C(=O)O)S(=O)(=O)c1ccc2c3c(cccc13)C(=O)N2 | 0% (inactive) | 6
COc1ccc2nc3oc(C(=O)N4CCN(c5cccc(C(F)(F)F)c5)CC4)cc3cc2c1 | 24% (inactive) | 47
O=C(Nc1cccc2cccc(NC(=O)c3ccco3)c12)c1ccco1 | 24% (inactive) | 22
O=C(COC(=O)c1cccc(S(=O)(=O)N2CCc3ccccc3C2)c1)NCc1ccco1 | 29% (inactive) | 5
CCOc1cccc2cc(-c3cn4cc(C)ccc4n3)c(=O)oc12 | 27% (inactive) | 16
COc1ccc(CNC(=O)COC(=O)c2cc(-c3ccco3)nc3ccccc23)cc1 | 18% (inactive) | 8
CC(O)C1CCC2C3CC[C@H]4CC(O)CCC4(C)C3CC3(OCCO3)C12C (some centres undefined) | 18% (inactive) | 13
O=C(O)c1ccc(NS(=O)(=O)c2ccc3c(c2)C2C=CCC2C(c2ccccc2F)N3)cc1 (centres undefined) | 7% (inactive) | 9
CC(=O)Nc1ccc(N=Cc2nc(-c3ccc(C)cc3)oc2O)cc1 | 68% (inactive) | 56
Nc1ccc(-c2nc3ccc(C(=O)O)cc3s2)cc1 | 65% (inactive) | 10
Nc1ccc(/C=C/C(=O)c2ccco2)cc1 | 0% (inactive) | 37
Nc1ccc2nc(CN3CCOCC3)[nH]c2c1 | 6% (inactive) | 47
O=C(c1cc2ncc(Br)cn2n1)N1CCOCC1 | 68% (inactive) | 41
CCOc1cc(N2CCOCC2)c(OCC)cc1NC(=O)c1cc(-c2ccco2)nc2ccccc12 | 47% (inactive) | 48
O=c1cc(-c2ccccc2Cl)oc2c(Br)ccc(O)c12 | 33% (inactive) | 19
C=CCSC1=N/C(=C\C=C\c2ccco2)C(=O)S1 | 24% (inactive) | 1
CCC(=O)Oc1ccc(/C(CC)=C(\CC)c2ccc(OC(=O)CC)cc2)cc1 | 68% (active) | 80
COc1ccc(-c2ccc(=O)[nH]n2)cc1 | 0% (inactive) | 16
Cc1cc(NC(=O)CSc2cn(CCNC(=O)c3ccc(Cl)cc3)c3ccccc23)no1 | 11% (inactive) | 31
CCN(c1ccccc1)S(=O)(=O)c1cc(C(=O)O)ccc1C | 2% (inactive) | 13
